Vaccinia pol inh = vaccinia E9 polymerase processive synthesis inhibition | in vitro processive DNA synthesis, absorbance read-out; active compounds read low | normalized absorbance, % (test concentration not listed) | actives 0.94% (n = 46,000) | AID 493162; in the data active means normalized absorbance mostly below about 85%, no sharp cut-off; inactive means mostly above about 86%
Of the large screens only hits and unclear results are named; the others gave an inactive call. Many of the other results were omitted from the sample, so hits are more common in it than they were.

COc1ccc2c(c1OC)CN1CCc3cc4c(cc3C1C2)OCO4 (stereo not drawn)	none
CC1=C(/C=C/C(C)=C/C=C/C(C)=C/C(=O)Nc2ccc(O)cc2)C(C)(C)CCC1	none
CN1CN=C(SCc2ccc(Cl)c(Cl)c2)NC1	none
Cc1ccc(CCNC(=O)c2coc3nc4ccccc4nc23)cc1	none
CCC1=CC(c2c(O)c3ccccc3n(C)c2=O)=NC(C)CN1 (stereo not drawn)	none
N#CC(C#N)=C(Nc1ccc(Br)cc1)SCc1ccc(F)cc1	none
CN(C)/C=C/C=C1\N=C(c2ccccc2)OC1=O	none
O=C(Cn1ncc2ccc(Cl)cc21)N1CCCCC1	none
O=S(=O)(c1ccc(F)cc1)N1CCN=C1SCc1ccc(F)cc1	none
CCOC(=O)c1cccc2c1-c1ccccc1/C2=N/O	none
O=C(O)c1ccc2c(c1)N(Cc1ccc(Cl)cc1)CCS2	Vaccinia pol inh 72.1
COc1ccc(C(=O)Nc2ccc3ncsc3c2)cc1	none
O=C(Cc1ccccc1)N1CCN=C1SCc1ccccc1	none
CCN(CC)CCCn1c(-c2ccccc2)cn2c3ccccc3nc12	none
Cc1ccc(S(=O)(=O)Nc2ccc(Br)cc2C(NCC(=O)O)c2ccccc2)cc1 (stereo not drawn)	Vaccinia pol inh 68.2
CCCc1nc2ccccc2n1CC(=O)N(c1ccccc1)C(C)C	none
Fc1ccc(-c2nnc(N3CCOCC3)c3ccccc23)cc1	none
CC1=CC(=O)N(CCc2c[nH]c3ccc(OCc4ccccc4)cc23)C1=O	none
NC(=O)CCN1CCn2c1nc1ccccc12	none
N#Cc1ccc(CSc2ccc(Cl)cc2)cc1	none
CC(=O)Oc1c2c(c[n+](C)c1C)COC(C)(C)OC2	none
Cc1ccc(C)n1-c1cccc(C(=O)O)c1	Vaccinia pol inh 11.4
CC1=C(/C=C/C(C)=C/C=C/C(C)=C\C(=O)O)C(C)(C)CCC1	Vaccinia pol inh 29
CS(=O)(=O)c1ccc(C(=O)O)c(O)c1C(=O)O	none
Cc1ccccc1NC1=NC(C)(C)CS1	none
